Test results taken from the supplement of paper PMC6555819.

Tests used:
Test in all cases: PBM binding z-score (relative to random genomic background probes); higher = stronger binding; sequences stand for … in GC…GCGATTGACAGCGTAGAATGAAGG
[1] = tested on: FXR:RXRa (NR concentration 270 nM, RXRa partner concentration 90 nM)
Summary of the method: (§1)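 Ligand-free nuclear receptor dimers were bound for 1 h to custom Agilent 4×180K protein-binding microarrays. Detection used antibodies against each partner (one per run). Binding z-scores rest on regression-normalized fluorescence, with random background probes as the reference.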

[2] = tested on: LXRa:RXRa (NR concentration 270 nM, RXRa partner concentration 90 nM)
Summary of the method: as §1

[3] = tested on: LXRa homodimer (NR concentration 270 nM)
Summary of the method: as §1

[4] = tested on: LXRb:RXRa (NR concentration 270 nM, RXRa partner concentration 90 nM)
Summary of the method: as §1

[5] = tested on: LXRb homodimer (NR concentration 270 nM)
Summary of the method: as §1

[6] = tested on: PPARa:RXRa (NR concentration 270 nM, RXRa partner concentration 90 nM)
Summary of the method: as §1

[7] = tested on: PPARg:RXRa (NR concentration 180 nM, RXRa partner concentration 90 nM)
Summary of the method: as §1

[8] = tested on: PPARg:RXRa 270nM:90nM, anti-RXR (NR concentration 270 nM, RXRa partner concentration 90 nM)
Summary of the method: as §1

[9] = tested on: PPARg:RXRa 30nM:10nM, anti-RXR (NR concentration 30 nM, RXRa partner concentration 10 nM)
Summary of the method: as §1

[10] = tested on: PPARg:RXRa 90nM:30nM, anti-RXR (NR concentration 90 nM, RXRa partner concentration 30 nM)
Summary of the method: as §1

| Sequence | PBM binding z-score [1] | PBM binding z-score [2] | PBM binding z-score [3] | PBM binding z-score [4] | PBM binding z-score [5] | PBM binding z-score [6] | PBM binding z-score [7] | PBM binding z-score [8] | PBM binding z-score [9] | PBM binding z-score [10] |
| --- | --- | --- | --- | --- | --- | --- | --- | --- | --- | --- |
| GCTAGCAGGCCATTTGGGTCACTTAATGACGGGC | 0.0717 | -0.185 | -0.464 | -0.142 | -0.905 | 1.16 | 0.67 | 0.681 | -0.515 | 0.00792 |
| AGAACCAGGGCAATGAGTTGATAGCACGGGTGGC | -0.133 | -0.319 | -0.429 | -0.657 | -0.564 | 0.717 | 1.19 | 0.451 | -0.539 | 0.047 |
| TAGCCTAGGTCATGGGCAAGTATACCACGCGAAC | 4.43 | 3.35 | 0.241 | 2.46 | -0.306 | 4.37 | 3.93 | 3.3 | 0.879 | 2.22 |
| TCGAGCAGGTTAGGGGCATTCAGAATGGCGTCGA | 0.0413 | 0.102 | -0.285 | 0.523 | -0.591 | 0.89 | -0.117 | 0.183 | 0.0683 | 0.228 |
| AGTCACAGTTCACTAGGTAACGTAAGATTCAGCT | 0.936 | 1.66 | 0.659 | 1.19 | 0.166 | 2.84 | 2.96 | 3.17 | 1.06 | 2.12 |
| CCTACTGGGCCACGAAAGGTCATTAATTCAGTGA | 3.16 | 4.95 | 4.76 | 4.24 | 0.358 | 4.48 | 4.47 | 4.57 | 1.99 | 3.83 |
| ATCCCTAGGTAACCAAGTTCAGTGAATGCCGAAC | 0.476 | 1.09 | 1.1 | 0.956 | 0.382 | 0.985 | 0.276 | 0.246 | -0.161 | -0.0393 |
| GCTGCTTGGTCAACTGATGGTCAGCTAAAGCTCG | -0.663 | -0.552 | -0.675 | -0.752 | -0.593 | -0.414 | -0.68 | -0.367 | -1.15 | -0.725 |
| AGAATGAGGTTATTAAGATAAGGGAATTGCGGTC | 1.33 | 1.59 | -0.0371 | 1.08 | -0.0386 | 2.64 | 1.47 | 1.65 | 0.732 | 0.962 |
| CCGACTGGGGCAGAAAGTTTACCATACCATCCGG | -0.706 | -0.595 | -0.267 | -0.494 | -0.896 | -0.213 | 0.681 | 0.251 | -0.507 | -0.116 |
| CCTCGGAGAACAGAAGGTCAGAGCTGTCCGCTTT | 1.13 | 1.7 | 0.757 | 1.3 | -0.0418 | 1.85 | -0.162 | 0.587 | -0.776 | 0.369 |
| CGTCCAAGGTCAGCAGGTCGGTGAAAGCGACGTG | 5.28 | 3.29 | -0.232 | 2.07 | -0.502 | 4.33 | 2.97 | 3.45 | 0.508 | 2.15 |
| TGAATGAGGTTATAAGATCCGGGAACGTTGCAAA | 1.15 | 1.21 | -0.3 | 0.909 | -0.0595 | 2.45 | 1.01 | 1.33 | 0.723 | 1.15 |
| TAGCCTAGGTCATGCGGGCCCGTATAGTGTCGGC | 3.96 | 3.12 | 0.169 | 1.59 | 0.214 | 3.37 | 1.74 | 2.29 | 0.0314 | 1.22 |
| CAAACTAGGTCACAGAGGTCAAAGTACGTGCGTA | 7.52 | 6.76 | 7.47 | 6.46 | 2.46 | 6.64 | 10.3 | 8.39 | 6.94 | 8.5 |
| GCTAGTTGGTCTGTAAAAGGTCACACACCGGTCG | 3.27 | 4.45 | 4.26 | 3.98 | 0.57 | 4.33 | 2.5 | 4.63 | 2.19 | 4.12 |
| GATACAGGGTCAGCGAGAGGCCAGAGTATGGAAA | 5.07 | 3.15 | -0.446 | 2.63 | -1.12 | 5.05 | 4.14 | 3.78 | 1.07 | 2.38 |
| TAGCTTAGGTCAGATCGGGCCAGTATACGCTATA | 2 | 1.41 | -0.333 | 0.69 | 0.0114 | 1.96 | 0.531 | 0.891 | 0.0799 | 0.412 |
| TCAGAAAGGTGAAGGTAACTCAGGTACGCAGTCG | 1.82 | 2.61 | 0.105 | 1.67 | -0.156 | 2.97 | 1.75 | 3.44 | 4.63 | 4.04 |
| CCAGACAGGTGAAAGGTTACTCAGTCTGGTACGC | 2.37 | 2.59 | 0.167 | 2.26 | -0.0595 | 4.67 | 7.6 | 7.17 | 5.84 | 7.77 |
| CCTAGTTGGTCAGGAGGTCACACAGCGGATATGA | 4.26 | 3.54 | 2.17 | 3.55 | 0.887 | 4.36 | 3.51 | 4.15 | 1.76 | 3.56 |
| TAGCGTAGGTCATGCGGGCCAGTATAGTGTCGGC | 4.01 | 3.6 | 0.172 | 2.19 | -0.449 | 3.68 | 1.98 | 2.43 | 0.234 | 1.45 |
| TCTATTAGTTGAAGGGCACCCGACGAGTCCGTTT | 0.72 | 0.953 | 0.3 | 0.709 | 0.846 | 0.943 | 0.172 | 2 | 3.71 | 2.96 |
